Source: the supplement of paper PMC3334620
Over roughly 33,000 sequences, “E-score (-0.5 to 0.5)” has its median near -0.041; the highest 2% begin near 0.37. The sample as a whole holds a higher share of the highest values than the screen did.

molecular target: T1, Ecm22 (UniProt Q05958); assay: PBM E-score (8-mer binding enrichment) (E-score (-0.5 to 0.5)); higher = stronger / more preferred TF binding; conditions: protein concentration: 200 nM; construct: GST-full length
T1 sequence: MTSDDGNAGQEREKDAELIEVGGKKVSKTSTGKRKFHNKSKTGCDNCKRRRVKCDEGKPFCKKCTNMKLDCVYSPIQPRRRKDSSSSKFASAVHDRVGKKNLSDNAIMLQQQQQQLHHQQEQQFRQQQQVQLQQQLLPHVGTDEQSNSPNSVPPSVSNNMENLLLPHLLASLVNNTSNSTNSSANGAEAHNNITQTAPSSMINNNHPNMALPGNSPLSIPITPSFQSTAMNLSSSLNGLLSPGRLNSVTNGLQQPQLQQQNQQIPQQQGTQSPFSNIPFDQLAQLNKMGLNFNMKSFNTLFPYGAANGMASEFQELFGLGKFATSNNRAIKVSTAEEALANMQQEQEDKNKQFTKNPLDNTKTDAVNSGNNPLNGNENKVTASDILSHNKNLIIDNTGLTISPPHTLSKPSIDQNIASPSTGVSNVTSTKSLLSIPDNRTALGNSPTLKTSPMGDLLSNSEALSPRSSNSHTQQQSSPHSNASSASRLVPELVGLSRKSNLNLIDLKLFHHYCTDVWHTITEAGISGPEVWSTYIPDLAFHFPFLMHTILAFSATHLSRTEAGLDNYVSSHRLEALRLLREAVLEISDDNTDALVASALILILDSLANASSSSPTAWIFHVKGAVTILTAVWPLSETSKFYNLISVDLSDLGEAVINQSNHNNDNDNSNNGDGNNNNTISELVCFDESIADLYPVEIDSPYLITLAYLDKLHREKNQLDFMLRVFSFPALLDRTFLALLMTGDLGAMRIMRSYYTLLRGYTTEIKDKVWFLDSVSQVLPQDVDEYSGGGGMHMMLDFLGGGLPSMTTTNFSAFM
In short: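 Each ungapped eight-base word and its reverse complement, pooled, received an E-score from the Universal PBM Analysis Suite. Underlying scans, normalised with masliner, recorded fluorescent anti-GST bound to GST-tagged yeast transcription factors. These were applied at about 100-200 nM to universal all-10-mer Agilent arrays double-stranded by primer extension.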

Sequence | PBM E-score
AGTACACC | 0.0652
GCGAGCTA | 0.248
CGAGGACA | 0.0726
AACGATCT | 0.381
CTTTCGTC | 0.0061
AATCGACC | -0.0105
CGTCGTTC | 0.479
ACCTCGTG | 0.251
AAGAAAAC | 0.0702
ACCGCTAA | 0.144
AAAGCCTG | -0.228
ACACGGGC | -0.0743
GTACGAGA | 0.482
AACGACTC | 0.388
AAGACGCG | -0.012
AAGATACA | -0.046
CATCGTAG | 0.261
ACACGAAC | 0.237
AATCGTAC | 0.458
GAACCCGC | 0.0274
CCGTATCC | 0.337
CATACGGG | 0.36
CCACAGTC | -0.189
CCGTACTA | 0.341
ACAACTGT | -0.148
GCGTACGC | 0.178

Sequence | PBM E-score
ACAAACGA | 0.445
AGGATTAC | -0.0965
CGGTTTTA | 0.072
CCGAGTAC | 0.24
CCGACAAA | 0.0481
AATTCAGT | -0.189
AAAGAAGT | -0.0866
ACCGTCGT | 0.404
ACGACCAA | 0.371
TCCGAAGA | 0.0982
CATTCGTC | 0.112
CAGATTTA | 0.156
ATTAACGC | 0.122
CGCGTATC | 0.232
CGTCTAAC | -0.0542
AGCCTGGC | -0.142
GTACGAAC | 0.475
GTCTCGAA | -0.00716
ACGGTACT | 0.0921
AGACGGCC | -0.223
CAGCTAGA | -0.0476
AACAGTTA | -0.1
ATTAAACC | -0.0934
ACGGAATG | 0.0826
GGTGTGAC | -0.177
CTCTCTAA | -0.232

Sequence | PBM E-score
ATGTATAA | 0.0604
CTCCGTAC | 0.386
ATCTACCC | 0.0111
ACGATGCT | 0.283
ACACGAAG | 0.249
AGCGCTGC | -0.158
CGTCTCAC | 0.0419
ATCTTTTA | 0.0457
AGGAGTAT | -0.109
AAGACGTC | 0.00719
ACGAGACT | 0.348
ATTCCGAC | -0.0388
ATCTCGTC | 0.158
AGCTACGC | 0.141
CTCGTGGA | -0.0176
CCGACCTA | 0.0401
AGAGCGGC | -0.228
CGTACTTA | 0.375
CAGTCTAA | 0.0425
CGCATACG | 0.385
AGTCCCAG | -0.0584
CAAGTGCA | -0.24
CAGCGTCG | 0.0918
AACGGAGA | 0.18
GCTAACGA | 0.281
GACGTATA | 0.365

Sequence | PBM E-score
CGTTTATA | 0.426
ACCCGTCT | -0.0476
AGCGTCCC | -0.145
GCGTATAC | 0.406
CCAAACGG | 0.287
AGCGCTAT | -0.048
AATACGAG | 0.457
GACGACGC | 0.145
GATCGTCC | -0.0538
CACGAAAG | -0.0739
ATCGGTCG | 0.211
CGTACCCA | 0.406
ATACGGTC | 0.383
GCGTTCAA | 0.0639
CGTACTAG | 0.342
ACGTACGT | 0.245
CCGTACCG | 0.455
ACCGTACG | 0.385
GCGTACTA | 0.152
ATTCAAGG | -0.157
CAATGACG | -0.147
AGGGAACC | 0.00984
CCCGTAGG | -0.158
ACTGTACT | -0.12
CGTAAATA | 0.377
GACGATTA | 0.0551

Sequence | PBM E-score
AGTAAACA | 0.0411
CAGATGGA | 0.0554
ACACGACA | 0.233
CTCGTAAG | 0.44
CATTTACC | -0.0682
CAGGACCG | -0.0291
AGCCTTAA | -0.0857
CGCTAACA | 0.0557
GTCCAGCA | -0.169
AACGTTCG | 0.217
ACGCCACC | -0.0558
ACGGTAAC | 0.151
CCAAACGC | 0.177
ATACGGTG | 0.388
AGACCGCA | -0.0494
AAGCCCAG | -0.109
ATACGGAG | 0.385
GCGACGTA | 0.265
GCTTCCGA | 0.0694
CGTATATC | 0.439
CTAGAACA | -0.0457
TTATAGAA | -0.0153
CACGAAGA | 0.226
AACGTACC | 0.297
AGTAAATA | 0.00942
GATACTTA | -0.131

Sequence | PBM E-score
ATACGACG | 0.485
ACACGAAT | 0.217
AACGAATT | 0.36
GGGTGGAA | -0.284
GTGTACTA | 0.207
CCGCGTAC | 0.231
ATTGCAGG | -0.00797
AATCTGTG | -0.0802
AGTACACA | 0.18
CAGGCACG | -0.112
ACAGAAGC | -0.0614
AGCAGCCG | -0.0197
AGAAACGC | -0.0375
CACGAATA | 0.117
AGTATAGC | 0.0261
CCTCGCTC | 0.372
ACACGAGT | 0.24
TAACCCCA | -0.181
ACTATCCT | -0.133
ACGACAAA | 0.384
TCATCGGA | -0.0141
ATACGGAA | 0.374
CACACATC | -0.226
AGTTCCGC | 0.09
CGCTCGTA | 0.467
ACCGAGAT | 0.178

Sequence | PBM E-score
GACCCGGA | -0.17
ACCGAAGT | 0.207
TACGAAGA | 0.444
CGTCGTCC | -0.054
AGACGAAG | 0.0703
ATTTCGTC | 0.0861
AACGAGAC | 0.451
TACGATCA | 0.443
CACGTTCA | -0.131
CTGCAGGA | -0.245
TTCCACAA | -0.0103
ATTACGAG | 0.38
AAGCCGTC | -0.0956
ACATGCCC | -0.0896
CCGGTGGC | -0.135
TGAGGTAA | -0.264
CGGCGAAA | 0.0597
ATCGTTTA | 0.483
AACGACAC | 0.421
CGACTGAA | 0.163
